Results as given in PubChem BioAssay (NCI).
This is part of a sample that, as a whole, favours compounds with a hit. Of some 83,000 tested, about 20% had one in any assay.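 Plates (96-well) were seeded with cells, treated with compound at one concentration, and incubated for 48 hours before percent growth was determined.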 The source made the active and inactive calls. The calls were made as follows: active = growth percent below 10; inactive = the rest.

Legend:
Experiment in all cases: NCI-60 one-dose screen, 48 h (100 = growth as untreated, 0 = no growth, -100 = all killed)
Settings in all cases: 10 µM unless noted
[1] = test system: K-562 leukemia
[2] = test system: MALME-3M melanoma
[3] = test system: MDA-MB-231 breast
[4] = test system: RXF 393 renal
[5] = test system: SF-268 CNS
[6] = test system: SF-295 CNS
[7] = test system: SF-539 CNS
[8] = test system: UACC-257 melanoma
[9] = test system: M14 melanoma
[10] = test system: HCT-15 colon
[11] = test system: HT29 colon
[12] = test system: SNB-75 CNS
[13] = test system: SNB-19 CNS
[14] = test system: U251 CNS
[15] = test system: PC-3 prostate
[16] = test system: SK-MEL-5 melanoma
[17] = test system: UACC-62 melanoma
[18] = test system: LOX IMVI melanoma
[19] = test system: SK-MEL-28 melanoma
[20] = test system: SK-MEL-2 melanoma

Measured: growth

CS(=O)(=O)c1ccc(-c2nc3ccccn3c2/C=N/Nc2nc(-c3ccc(Cl)cc3)cs2)cc1
inactive: [1] 78.6% | [2] 127% | [3] 106% | [4] 98.8% | [5] 110% | [6] 98.8% | [7] 105% | [8] 107% | [9] 107% | [10] 94.2% | [11] 110% | [12] 120% | [13] 107% | [14] 108% | [15] 102% | [16] 91.7% | [17] 102% | [18] 122% | [19] 93.1% | [20] 102%

O=C(CCCN1C(=O)/C(=C/c2ccccc2F)SC1=S)N1CCOCC1
inactive: [1] 59.7% | [2] 72.5% | [3] 73.4% | [4] 83.7% | [5] 95.6% | [6] 103% | [7] 92.7% | [8] 83.6% | [9] 77.6% | [10] 74.3% | [11] 99.2% | [12] 79.3% | [13] 101% | [14] 86.1% | [15] 105% | [16] 97.1% | [17] 81.5% | [19] 89.7% | [20] 115%
active: [18] -63.6%

C#C[C@]1(O)CC[C@H]2[C@@H]3CC=C4c5sc(Nc6ccc(Cl)cn6)nc5CC[C@]4(C)[C@H]3CC[C@@]21C
active: [1] 9.48% | [4] -53.2% | [6] -63% | [7] -30.8% | [8] -45.2% | [12] -0.325% | [18] 0.11% | [19] -27% | [20] -13.4%
inactive: [2] 58.3% | [3] 27.2% | [5] 43.7% | [9] 50.7% | [10] 39.7% | [11] 47.2% | [13] 54.5% | [14] 19.1% | [15] 29.9% | [16] 84% | [17] 28.3%

CC(C)(C)Nc1nc2c(OCCc3ccccc3)cccn2c1-c1ccc(Cl)cc1
active: [1] 5.28% | [2] 1.51% | [4] -15.3% | [6] 3.7% | [10] 3.86% | [15] 3.08% | [16] -71.6% | [18] 2.87% | [20] -33.9%
inactive: [3] 17.4% | [5] 45.5% | [7] 21.7% | [8] 16.7% | [9] 26.8% | [11] 24.2% | [12] 51.7% | [13] 19.7% | [14] 11.9% | [17] 11.1% | [19] 29.7%

O=C(CCN1C(=O)/C(=C/c2ccccc2F)SC1=S)N1CCOCC1
inactive: [1] 32.2% | [2] 74.1% | [3] 71% | [4] 41.2% | [5] 101% | [6] 97.8% | [7] 87.8% | [8] 89.8% | [9] 80.5% | [10] 45.5% | [11] 87.1% | [12] 94% | [13] 99% | [14] 94.4% | [15] 108% | [16] 96.9% | [17] 82.7% | [19] 85.1% | [20] 113%
active: [18] -34.1%

CNC(=O)c1cc(-c2ccc(NC(=O)Nc3ccc(N4CCOCC4)c(C(F)(F)F)c3)cc2)nc2cccnc12
active: [4] -15.9% | [6] 9.49%
inactive: [1] 34.3% | [2] 60.7% | [3] 63.9% | [5] 80.2% | [7] 30.1% | [8] 89.2% | [9] 77.2% | [10] 33.5% | [11] 54.9% | [12] 67.6% | [13] 58.8% | [14] 43.7% | [15] 52.1% | [16] 67.2% | [17] 64.3% | [18] 31.1% | [19] 64.5% | [20] 67.8%

[Cl][Ru].c1ccc(-c2cc(-c3ccccn3)nc(-c3ccccn3)c2)cc1.c1ccc(-c2ccnc3c2ccc2c(-c4ccccc4)ccnc23)cc1
inactive: [5] 13.8% | [10] 45.8% | [13] 12.2%
active: [1] 1.44% | [2] -34.3% | [3] -48.4% | [4] -39% | [6] -23.1% | [7] -20.5% | [8] -28.7% | [9] -57.1% | [11] -47.6% | [12] -20% | [14] -54.8% | [15] -7.82% | [16] -94.9% | [17] -68% | [18] -71.4% | [19] -73.5% | [20] -91.6%

C/C(=C(/c1ccc(Cl)cc1)c1ccc(OCCN)cc1)c1ccc(C)cc1
inactive: [1] 90.8% | [2] 101% | [3] 94.4% | [4] 112% | [5] 100% | [6] 98.7% | [7] 93.8% | [8] 104% | [9] 102% | [10] 101% | [11] 111% | [12] 94.6% | [13] 92.6% | [14] 101% | [15] 94.6% | [16] 106% | [17] 88.6% | [18] 105% | [19] 99.6% | [20] 112%

Clc1ccc2oc3c(OCCCn4ccnc4)c4ccccc4nc3c2c1
inactive: [1] 45.2% | [2] 97.9% | [3] 65.7% | [4] 57.9% | [5] 67.7% | [6] 54% | [7] 65.1% | [8] 96.4% | [9] 93.6% | [10] 40.4% | [11] 36.7% | [12] 68.5% | [13] 73.5% | [14] 61.6% | [15] 68.9% | [16] 92.8% | [17] 83.1% | [18] 42.8% | [19] 89.8% | [20] 112%

COc1ccc(COc2ccc(/C=C3/C(=O)Nc4cc(Cl)ccc43)cc2)cc1
inactive: [1] 113% | [2] 86.6% | [3] 91.2% | [4] 105% | [5] 99.5% | [6] 101% | [7] 85.8% | [8] 106% | [9] 97.7% | [10] 104% | [11] 107% | [12] 83.8% | [13] 100% | [14] 96.8% | [15] 86.1% | [16] 96.7% | [17] 88.6% | [18] 94.8% | [19] 98.7% | [20] 114%

N[C@@H](Cc1cn(-c2ccnc3ccccc23)nn1)C(=O)O
inactive: [1] 107% | [2] 95.5% | [3] 97.5% | [4] 121% | [5] 103% | [6] 104% | [7] 93% | [8] 106% | [9] 108% | [10] 114% | [11] 102% | [12] 98.5% | [13] 88.7% | [14] 101% | [15] 96.2% | [16] 103% | [17] 95.4% | [18] 102% | [19] 97% | [20] 124%

CN1C(=S)N(C)C2C1NN=C1SC(c3ccccc3)=CC(=O)N12 (stereo not given)
inactive: [1] 57.4% | [2] 97.7% | [3] 83.3% | [4] 97.8% | [5] 108% | [6] 98% | [7] 90.8% | [8] 99% | [9] 101% | [10] 89.5% | [11] 103% | [12] 115% | [13] 98.9% | [14] 95.1% | [15] 87.5% | [16] 64.3% | [17] 78.3% | [18] 92.2% | [19] 102% | [20] 95.2%

CC(=O)Oc1ccccc1C(=O)Nc1ccc(C(=O)/C=C/c2cccs2)cc1
inactive: [1] 101% | [2] 104% | [3] 113% | [4] 126% | [5] 107% | [6] 99.1% | [7] 107% | [8] 113% | [9] 107% | [10] 96.7% | [11] 110% | [12] 113% | [13] 101% | [14] 99.4% | [15] 103% | [16] 101% | [17] 98.3% | [18] 100% | [19] 106% | [20] 122%

COc1cccc(-c2nn(-c3ccccc3)cc2-c2ccnc(N3CCN(C(=O)Nc4ccc(F)cc4)CC3)c2)c1
inactive: [1] 30.8% | [2] 76.7% | [3] 52.6% | [4] 63.4% | [5] 85.3% | [6] 64.8% | [7] 66.9% | [8] 85.8% | [9] 32.4% | [10] 35.8% | [11] 70% | [12] 66.5% | [13] 64.5% | [14] 67.4% | [15] 44.3% | [16] 42.5% | [17] 43.8% | [18] 59% | [19] 69.6% | [20] 51.1%

Cc1cccc2sc(/N=C(\N)C(Cl)(Cl)Cl)nc12
inactive: [1] 100% | [2] 102% | [3] 96.2% | [4] 120% | [5] 94.5% | [6] 94.4% | [7] 99.4% | [8] 104% | [9] 101% | [10] 102% | [11] 105% | [12] 81.6% | [13] 90.3% | [14] 95.1% | [15] 103% | [16] 99.6% | [17] 97.6% | [18] 113% | [19] 112% | [20] 118%

Cc1nc2cnc(N)c(C#Cc3cncc(C(=O)Nc4ccc(Cl)c(C(F)(F)F)c4)c3)c2nc1C
inactive: [2] 39.9% | [5] 52.6% | [6] 88.5% | [8] 77.7% | [9] 29.9% | [10] 52.6% | [11] 31.5% | [12] 44.6% | [13] 90% | [14] 77.4% | [15] 85.3% | [16] 86.9% | [17] 39.7% | [19] 44.4% | [20] 14.4%
active: [1] -15% | [3] 7.63% | [4] -18% | [7] -12.9% | [18] -77.4%
